These results are taken from PubChem BioAssay (NCI).

Holding throughout (experiment): NCI-60 one-dose screen, 48 h (100 = growth as untreated, 0 = no growth, -100 = all killed)
One experiment has as its system NCI-H23 lung. Particulars: 10 µM unless noted.
Another experiment relates to NCI-H226 lung. Particulars: 10 µM unless noted.
A further experiment concerns NCI-H322M lung. Particulars: 10 µM unless noted.
In another experiment the test system is HOP-62 NSCLC. Particulars: 10 µM unless noted.
Another experiment deals with HOP-92 NSCLC. Particulars: 10 µM.
For the next experiment, the system named is NCI-H522 lung. Particulars: 10 µM.
The subject of the next experiment is A549/ATCC NSCLC. Particulars: 10 µM unless noted.
The next experiment deals with 786-0 renal. Particulars: 10 µM unless noted.
A further experiment deals with COLO 205 colon. Particulars: 10 µM unless noted.
A further experiment has as its system DU-145 prostate. Particulars: 10 µM unless noted.
Another experiment has as its system K-562 leukemia. Particulars: 10 µM unless noted.
The test system of another experiment is MALME-3M melanoma. Particulars: 10 µM unless noted.
The next experiment relates to MDA-MB-231 breast. Particulars: 10 µM unless noted.
The subject of a further experiment is RXF 393 renal. Particulars: 10 µM unless noted.
In the next experiment the test system is SF-268 CNS. Particulars: 10 µM unless noted.
For a further experiment, the system named is SF-295 CNS. Particulars: 10 µM unless noted.
The subject of a further experiment is SF-539 CNS. Particulars: 10 µM unless noted.
A further experiment has as its system UACC-257 melanoma. Particulars: 10 µM unless noted.
A further experiment deals with M14 melanoma. Particulars: 10 µM unless noted.

Structures are written as SMILES. Compounds without any hit were thinned out: in the full panel of roughly 83,000, 20% have a hit.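 The endpoint reported here, percent growth, reads 100 for growth as untreated, 0 for no net growth and -100 for all cells dead.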 Unmarked numbers belong to inactive results. Calls of active or inactive are those of the source. Rule for the calls: active = growth percent below 10; inactive = the rest.

On to `CCCCCCCCCCN1CC2CCCCC2C1` (stereo unspecified), for which the growth in the experiment with NCI-H23 lung was 82.2%; in the experiment with NCI-H226 lung it was 76%; in the experiment on NCI-H322M lung, 99.7%; with HOP-62 NSCLC, 69.4%; in the experiment with HOP-92 NSCLC, 56.4%; with NCI-H522 lung it was 67.1%. The growth in the experiment with A549/ATCC NSCLC is 97.3%; in the experiment with 786-0 renal, 86.6%; in the experiment with COLO 205 colon it was 61%; in the experiment with DU-145 prostate, 69%; in the experiment with K-562 leukemia, 24.4%; with MALME-3M melanoma, 108%. For the same molecule, the growth was 34.1% in the experiment on MDA-MB-231 breast; 77.7% with RXF 393 renal; 72.2% in the experiment with SF-268 CNS; 85.1% in the experiment with SF-295 CNS; 85.1% with SF-539 CNS; 87.2% with UACC-257 melanoma. The growth in the experiment on M14 melanoma is 73.3%.
Take `O=C(O)c1ccc(-c2nn(-c3ccc(C(=O)O)cc3)cc2CNc2ccc(Br)cc2)cc1`: the growth with NCI-H23 lung was 106%; in the experiment with NCI-H226 lung, 115%; in the experiment with NCI-H322M lung, 100%; in the experiment on HOP-62 NSCLC, 104%; in the experiment with HOP-92 NSCLC it was 102%; with NCI-H522 lung, 85.4%. Also, the growth in the experiment with A549/ATCC NSCLC is 101%; in the experiment on 786-0 renal it was 102%; in the experiment on COLO 205 colon it was 108%; in the experiment on DU-145 prostate, 102%; with K-562 leukemia it was 102%; in the experiment with MALME-3M melanoma, 106%. Further, the growth is 115% in the experiment on MDA-MB-231 breast; 111% with RXF 393 renal; 94.1% in the experiment on SF-268 CNS; 101% with SF-295 CNS; 101% with SF-539 CNS; 101% with UACC-257 melanoma. Moreover, the growth in the experiment with M14 melanoma is 97.6%.
Take `O=C1C(Cl)=C(Nc2ccc(Nc3ccccc3)c(NC3=C(Cl)C(=O)c4ccccc4C3=O)c2)C(=O)c2ccccc21`: the growth in the experiment on NCI-H23 lung was 88.4%; with NCI-H226 lung, 98.8%; in the experiment on NCI-H322M lung it was 57.3%; in the experiment on HOP-62 NSCLC it was 59.8%; with HOP-92 NSCLC, 45.3%; in the experiment with NCI-H522 lung, 14.9%. The growth with A549/ATCC NSCLC was 92.7%; in the experiment with 786-0 renal, 78.3%; with COLO 205 colon, -15.6% (active); in the experiment on DU-145 prostate it was 104%; in the experiment on K-562 leukemia, 41.4%; in the experiment with MALME-3M melanoma, 39.4%. Also, the growth is 58.5% in the experiment on MDA-MB-231 breast; 74.3% in the experiment with RXF 393 renal; 72.7% in the experiment with SF-268 CNS; 42.5% with SF-539 CNS; 79.8% with UACC-257 melanoma; 118% with M14 melanoma.
Take `Cc1ccc(CC(=O)O)c(C)c1`: the growth is 91.3% with NCI-H23 lung; 99.8% in the experiment with NCI-H226 lung; 108% in the experiment with NCI-H322M lung; 99.6% in the experiment on HOP-62 NSCLC; 98.5% in the experiment on HOP-92 NSCLC; 85% in the experiment with NCI-H522 lung. In addition, the growth with A549/ATCC NSCLC is 94.5%; in the experiment on 786-0 renal, 105%; in the experiment with COLO 205 colon, 113%; with DU-145 prostate it was 107%; with K-562 leukemia, 104%; with MALME-3M melanoma it was 110%. Further, the growth in the experiment with MDA-MB-231 breast was 105%; in the experiment with RXF 393 renal, 121%; with SF-268 CNS, 96.3%; in the experiment on SF-295 CNS, 97.1%; in the experiment with SF-539 CNS, 106%; in the experiment on UACC-257 melanoma it was 91.7%. Also, in the experiment on M14 melanoma, the growth is 102%.
Take `CCCNC(=O)Oc1ccc(/C(=C(/C)Cc2ccc(OC)cc2)c2ccc(OCCN3CCCCC3)cc2)cc1`: the growth with NCI-H23 lung is 90.8%; with NCI-H226 lung, 95.1%; in the experiment with NCI-H322M lung it was 81.5%; with HOP-62 NSCLC, 84.9%; in the experiment with HOP-92 NSCLC, 61%; in the experiment with NCI-H522 lung, 84.8%. The growth in the experiment with A549/ATCC NSCLC is 84.4%; in the experiment with 786-0 renal, 81.8%; in the experiment on COLO 205 colon it was 79%; in the experiment with DU-145 prostate, 97%; in the experiment with K-562 leukemia, 50.8%; with MALME-3M melanoma it was 112%. In addition, the growth in the experiment with MDA-MB-231 breast is 79.5%; with RXF 393 renal, 88.7%; with SF-268 CNS, 81.8%; in the experiment on SF-295 CNS, 102%; in the experiment with SF-539 CNS it was 94%; in the experiment with UACC-257 melanoma, 93.7%. Also, in the experiment on M14 melanoma, the growth was 85.6%.
For `COc1cc(/C=C/C(=O)/C=C(/C=C/c2ccc(OC(C)=O)c(OC)c2)OB(F)F)ccc1OC(C)=O`, the growth with NCI-H23 lung is 61.5%; with NCI-H226 lung, 87.1%; with NCI-H322M lung, 99.6%; in the experiment on HOP-62 NSCLC it was 103%; with HOP-92 NSCLC, 62.5%; with NCI-H522 lung, 16.8%. In addition, the growth in the experiment with A549/ATCC NSCLC is 82.7%; in the experiment with 786-0 renal, 80.7%; in the experiment with COLO 205 colon, 71.2%; in the experiment with DU-145 prostate, 64.5%; in the experiment with K-562 leukemia, 15.2%; with MALME-3M melanoma, 51.7%. Also, the growth is 80.8% in the experiment on MDA-MB-231 breast; 14.7% in the experiment with RXF 393 renal; 81.2% in the experiment on SF-268 CNS; 86.7% in the experiment with SF-295 CNS; 56.8% in the experiment with SF-539 CNS; 63% in the experiment with UACC-257 melanoma. Further, the growth in the experiment on M14 melanoma is 34.1%.
Consider `O=C(Nc1ccc(Cl)c(Cl)c1)O/N=C\c1c(Cl)ccc([N+](=O)[O-])c1Cl`, for which the growth in the experiment on NCI-H23 lung was 27%; in the experiment on NCI-H226 lung, 58.4%; with NCI-H322M lung, 11.6%; in the experiment with HOP-62 NSCLC, -86.3% (active); in the experiment with HOP-92 NSCLC, 6.84% (active); with NCI-H522 lung, -90.4% (active). Also, the growth was 45.5% in the experiment with A549/ATCC NSCLC; 5.13% (active) in the experiment on 786-0 renal; -83.3% (active) in the experiment on COLO 205 colon; -82.5% (active) in the experiment on DU-145 prostate; -7.08% (active) in the experiment on K-562 leukemia; -44.9% (active) in the experiment on MALME-3M melanoma. In addition, the growth in the experiment on MDA-MB-231 breast is -59.7% (active); with RXF 393 renal it was -45.1% (active); in the experiment on SF-268 CNS, -4.9% (active); in the experiment on SF-295 CNS, 83.9%; in the experiment on SF-539 CNS it was 4.51% (active); in the experiment with UACC-257 melanoma, -49.2% (active). Further, the growth with M14 melanoma was 32%.
`CC(=O)OCC(=O)[C@@]1(O)[C@H](C)C[C@H]2[C@@H]3C=C(C)C4=Cc5c(cnn5-c5ccc(F)cc5)C[C@]4(C)[C@H]3[C@@H](O)C[C@@]21C`: the growth in the experiment with NCI-H23 lung is -28.2% (active); in the experiment on NCI-H226 lung, 59.9%; in the experiment on NCI-H322M lung it was 49.9%; in the experiment on HOP-62 NSCLC, -11.8% (active); with HOP-92 NSCLC, 24.4%; in the experiment with NCI-H522 lung, -23.7% (active). In addition, the growth with A549/ATCC NSCLC was 16.7%; with 786-0 renal, -26.5% (active); in the experiment with COLO 205 colon, -39.2% (active); with DU-145 prostate it was 13.9%; with K-562 leukemia, 12.6%; in the experiment on MALME-3M melanoma, 61.8%. The growth with MDA-MB-231 breast is 53.1%; in the experiment on RXF 393 renal, -12.3% (active); in the experiment with SF-268 CNS, 34.2%; in the experiment on SF-295 CNS, -32.2% (active); in the experiment with SF-539 CNS, -39.6% (active); in the experiment on UACC-257 melanoma, 49.8%. Besides, the growth with M14 melanoma was 32.6%.
